Reference: PubChem BioAssay AID651551 (Sanford-Burnham Center for Chemical Genomics, 2012)

The compounds below were run against PEG-3 (UniProt Q6IN02) (assay: GAPDH versus PEG-3 reporter suppression – cell-based, luminescence, counter-screen for PEG-3 promoter inhibitor project, SAR follow-up (AID 651551)). Conditions: HeLa PEG-Prom / GAPDH luciferase reporter, 6 or 24 h, run 3, 6 h; at 99 µM (top of the series).
Work on COc1ccc(-n2nc(C(=O)NCC(=O)Nc3cccc(OC)c3)c3ccccc3c2=O)cc1 yielded an inhibition % (higher = more inhibition) of -17.6%. With CCn1nc(C(=O)Nc2nc(-c3ccccn3)cs2)c2ccccc2c1=O the inhibition % (higher = more inhibition) was 39.7%. In the case of CCCn1nc(C(=O)Nc2nc(-c3ccccn3)cs2)c2ccccc2c1=O, the inhibition % (higher = more inhibition) is reported as 34.4%. Compound O=C(Nc1nccs1)c1nn(-c2ccccc2)c(=O)c2ccccc12 has an inhibition % (higher = more inhibition) of 29.3%. With Cc1cc(NC(=O)c2ccccc2C(F)(F)F)n(-c2nc3ccccc3[nH]2)n1 the inhibition % (higher = more inhibition) was 83.9%. Compound Cc1cc(NC(=O)c2ccccc2)n(-c2nc3ccccc3[nH]2)n1 has an inhibition % (higher = more inhibition) of 76.2%. In the case of Cc1nc(NC(=O)c2ccccc2)sc1-c1csc(Nc2ccccc2Cl)n1, the inhibition % (higher = more inhibition) is reported as 19.9%. Compound COc1ccccc1Nc1nc(-c2sc(NC(=O)c3ccco3)nc2C)cs1 has an inhibition % (higher = more inhibition) of 15.2%. CCn1cc(C(=O)NCc2ccco2)c(=O)c2cc(S(=O)(=O)N3CCCC3)ccc21 gave an inhibition % (higher = more inhibition) of 15.2%. CCCn1nc(C(=O)Nc2nc3ccccc3s2)c2ccccc2c1=O gave an inhibition % (higher = more inhibition) of 36.4%. COc1ccc(Cl)cc1Nc1nc(-c2sc(NC(=O)c3ccccc3)nc2C)cs1 was tested, and the inhibition % (higher = more inhibition) was 64.3%. In the case of Cc1cc(NC(=O)c2ccccc2)n(-c2nc3ccccc3n2C)n1, the inhibition % (higher = more inhibition) is reported as 40.4%. In the case of Cc1nc(NC(=O)c2ccccc2)sc1-c1csc(Nc2cccc(Cl)c2C)n1, the inhibition % (higher = more inhibition) is reported as 49.3%. With Cc1ccc(Cl)cc1Nc1nc(-c2sc(NC(=O)c3ccco3)nc2C)cs1 the inhibition % (higher = more inhibition) was 50.8%. Compound CCCn1nc(C(=O)Nc2nc(-c3ccncc3)cs2)c2ccccc2c1=O has an inhibition % (higher = more inhibition) of 24.5%. In the case of COc1ccc(-n2nc(C(=O)NCC(=O)Nc3cc(OC)c(OC)c(OC)c3)c3ccccc3c2=O)cc1OC, the inhibition % (higher = more inhibition) is reported as 9.38%. Work on Cc1cc(NC(=O)c2cccc(C)c2C)n(-c2nc3ccccc3[nH]2)n1 yielded an inhibition % (higher = more inhibition) of 61.3%.
